Compound activity deposited in PubChem by National Center for Advancing Translational Sciences (NCATS).
A selection: hits, their analogues and other compounds. The true share with any hit is near 1.3%.
Six1-Eya2 blk – Six1/Eya2 interaction inhibition; AID 651725; activity change, % (test concentration not listed); Q15475+O00167; AlphaScreen GST-Six1/His-Eya2 binding, biochemical; hits give low values; hit rate 0.56% among 360,000
Target sequence (O00167 whole entry, looked up): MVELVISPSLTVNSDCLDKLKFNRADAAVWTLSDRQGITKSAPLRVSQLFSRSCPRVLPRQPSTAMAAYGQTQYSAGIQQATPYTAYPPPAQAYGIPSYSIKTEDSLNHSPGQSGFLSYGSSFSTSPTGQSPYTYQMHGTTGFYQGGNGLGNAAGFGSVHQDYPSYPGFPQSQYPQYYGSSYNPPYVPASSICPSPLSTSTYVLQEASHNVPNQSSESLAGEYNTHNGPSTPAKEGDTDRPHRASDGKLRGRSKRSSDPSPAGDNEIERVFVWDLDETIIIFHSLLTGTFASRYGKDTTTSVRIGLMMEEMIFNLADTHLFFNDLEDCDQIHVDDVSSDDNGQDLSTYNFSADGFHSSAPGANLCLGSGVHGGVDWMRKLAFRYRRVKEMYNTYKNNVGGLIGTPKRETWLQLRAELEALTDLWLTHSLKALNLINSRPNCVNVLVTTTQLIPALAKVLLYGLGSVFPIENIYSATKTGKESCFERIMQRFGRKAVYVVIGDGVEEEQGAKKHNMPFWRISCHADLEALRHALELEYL
Target sequence (Q15475 whole entry, looked up): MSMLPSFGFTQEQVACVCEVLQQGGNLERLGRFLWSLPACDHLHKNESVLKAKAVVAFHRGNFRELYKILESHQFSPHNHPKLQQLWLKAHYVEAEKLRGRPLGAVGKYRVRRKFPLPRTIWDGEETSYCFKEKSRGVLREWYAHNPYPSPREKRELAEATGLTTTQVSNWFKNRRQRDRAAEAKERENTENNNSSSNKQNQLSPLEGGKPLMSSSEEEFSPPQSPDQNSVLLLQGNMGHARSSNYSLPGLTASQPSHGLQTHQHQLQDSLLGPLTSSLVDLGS
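Compounds are tested against tagged Six1 and Eya2 proteins bridged by glutathione donor and nickel acceptor beads; after a one-hour incubation at 37 °C without light, AlphaScreen emission is recorded.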
CCT modulator – cytosolic chaperonin activity modulation; purified chaperonin ATPase assay, HTRF ADP detection, 30 min; activity change, % (no concentration beside the values), hits read low; hit rate 0.3% among 360,000; AID 651819; in the data active means activity change below about -30%
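Enzyme 40 or 20 nM (batch-dependent) in Tris pH 7.4/KCl/MgCl2/DTT; cpd 76 uM single point; ATP 10 uM; 30 min 37 °C; Transcreener ADP HTRF detection, 30 min RT; ratio 665/615.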
pAkt inh – inhibitors of Akt phosphorylation. Neuro2A IGF-stimulated pAkt S473 HTRF, 20 min; hits give low values. activity change, % for hits at 50 µM. hit rate 0.32% among 360,000. AID 651550; in the data active means activity change below about -80%; inconclusive means mostly about -51% to -80%
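Neuro2A cells in DMEM with 0.5% FBS, overnight at 37 deg C, given compound at single 50 µM final, then IGF (6 nM final) for 20 min at 37 deg C. Lysed; phospho-Akt Ser473 by HTRF after 24 h, 665/615 ratio.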
CtBP-E1A blk – blocks the CtBP interaction with E1A. AlphaScreen GST-E1A/His-CtBP binding, 1536-well; hits give low values. activity change, % (no concentration beside the values). hit rate 0.49% among 340,000. AID 651724
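Protein mix (5X: 125 nM each GST-E1A, His-CtBP) was incubated with pinned compound 2 h at 37 deg C in dark, in 50 mM Tris pH 8.0 buffer with 300 mM NaCl. Glutathione donor and nickel acceptor beads followed; AlphaScreen signal read after 1 h.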
* = called active by the depositor; i = inactive; ? = inconclusive; · = not tested or not shown. Unless noted, no stated cut-off is given here; in the data, active means activity change below about -65%; inconclusive means mostly about -30% to -63%; inactive means weaker than that. On the % scale 0 is the no-effect control and ±100 the full control effect.

SMILES	Six1-Eya2 blk	CCT modulator	pAkt inh	CtBP-E1A blk
CCN(CC)S(=O)(=O)c1cccc(-c2nnc(SCc3nnc(-c4ccccc4)o3)n2C)c1	2.8	-1.1	-98.7%*	3.4
C=CCNc1ncnc2c1ncn2[C@H]1CN(Cc2ccc(-c3ccccc3)cc2)C[C@@H](CO)O1	-9.8	1.6	i	-4.5
CCOc1cccc(CNCc2ccc(C(=O)O)cc2)c1	0.4	-70.4*	i	6.8
O=C(/C=N/NC(=O)c1ccccc1Br)c1ccccc1	-3.3	2.9	i	17.7
O=C1CCC(=O)N1CNc1ccc(Oc2ccccc2)cc1	-13.9	-36.3*	i	-3.6
Nc1c(O)ccc2c1C(=O)c1ccccc1C2=O	-74.3*	1.6	i	?
COc1cccc(-n2c([S-])c(C(=O)Nc3ccc(S(=O)(=O)N4CCOCC4)cc3)[n+]3cc(C(N)=O)ccc23)c1	-14.7	-40.6*	i	-15.9
O=C(NCc1ccccc1F)C1CCCN1S(=O)(=O)c1ccc(Cl)cc1 (stereo not given)	-3.7	-0.1	i	15.9
CC(=O)OCCn1c([N+](=O)[O-])cnc1C=[N+]([O-])C1CCCCC1	12.3	1.4	i	0.8
COCCNC(=O)C1(C)CCCN(C(=O)c2ccc(-c3ccccc3)cc2)C1 (stereo not given)	4.1	0.0	i	3.5
O=C(Oc1c(Cl)cc(Cl)c2cccnc12)c1cccc([N+](=O)[O-])c1	-87.5*	0.2	i	-97.5*
O=C(CSc1nnc(CNC(=O)c2c(F)cccc2Cl)o1)NCc1ccc2c(c1)OCO2	4.6	-3.0	-107.4%*	0.4
COc1cccc(/C=N/NC(=O)COc2cccc3cccnc23)c1O	?	-1.4	i	-79.9*
Nc1ccc(C2CCCc3nonc32)c2nonc12 (stereo not given)	-4.4	-1.0	-112.5%*	0.7
CCCOc1cccc(C(=O)Nc2cc(NC(=O)c3ccco3)ccc2OC)c1	-7.5	-1.9	-107.4%*	-18.8
CC(C)N=c1scc(-c2cccs2)n1/N=C/c1ccc(O)c(O)c1O	-76.3*	-2.3	i	?
Cc1c(CC(=O)O)c(=O)oc2cc3occ(-c4ccccc4)c3cc12	-3.4	2.2	i	0.0
CCN(CC(=O)NC1CCS(=O)(=O)C1)S(=O)(=O)c1ccc(Cl)c(C(F)(F)F)c1 (stereo not given)	8.7	-2.6	i	4.9
CCOc1c(C)cnc2c1c(=O)n(Cc1ccccc1Cl)c(=O)n2C	16.0	-4.3	i	10.5
Cc1c(CC(=O)N[C@@H](C)C(=O)O)c(=O)oc2c(C)c3occ(-c4ccccc4)c3cc12	-65.4*	-2.1	i	-82.9*
CCOC(=O)N1CCN(C(=O)Cc2ccc(-n3c(=O)[nH]c4ccccc4c3=O)cc2)CC1	6.8	-0.6	-109.0%*	7.3
O=C(CCCN1C(=O)C(c2ccccc2)Oc2cccnc21)NCc1ccccc1Cl (stereo not given)	2.4	0.8	i	3.3
Cc1noc(NS(=O)(=O)c2ccc(NC(=O)Nc3ccc(Cl)c(Cl)c3)cc2)c1C	-12.6	1.0	-106.9%*	-2.3
CC(C)(CNC(=O)CO/N=C1/C=C2CCC3C(C(O)C[C@@]4(C)C3CC[C@]4(O)C(=O)CO)[C@@]2(C)CC1)C(O)C(=O)O (stereo not given in full)	-1.7	-15.1	i	·
O=C(Nc1nnc(SCC(=O)N2CCCCC2)s1)C1CCCCC1	2.7	-59.8*	i	-12.6
SMILES	Six1-Eya2 blk	CCT modulator	pAkt inh	CtBP-E1A blk
CC(=O)Nc1nc(=S)ss1	4.7	-0.4	i	6.6
CCOC(=O)CSc1cccc2cccnc12	-89.1*	-3.8	i	-91.8*
COc1ccc(CNC(=O)CSc2cccc3cccnc23)cc1	0.9	-4.2	i	-3.1
Cc1cc(OCCn2ccnc2)cc(C(C)C)c1	2.2	-2.5	i	-2.4
CCc1ccc2[nH]c3nc(N/N=C/c4ccc(O)cc4O)nnc3c2c1	?	-2.3	i	-81.1*
CCOCCCNC(=O)c1cccs1	3.8	-6.0	-115.8%*	3.7
COCC(=O)N/N=C/c1c(C)[nH]n(-c2ccccc2)c1=O	-76.8*	-1.4	i	-89.8*
Cc1ccc(C)c(C(=O)COC(=O)CN2C(=O)C3C4CCC(C4)C3C2=O)c1 (stereo not given)	0.0	0.1	i	-1.6
O=C(NN=Cc1ccccc1C(=O)O)c1cccc(S(=O)(=O)Nc2cccc(C(F)(F)F)c2)c1	-0.4	1.5	i	-10.4
O=c1c2[nH]c3ccccc3c2ncn1Cc1ccccn1	0.3	2.1	i	8.6
Cc1cccc(C)c1NC(=O)C1(C)CCC(=O)N1c1cc(C(C)(C)C)nn1C (stereo not given)	3.3	-2.1	i	8.2
Cc1occc1C(=O)N/N=C/C(Br)=C/c1ccccc1	-10.9	-2.5	i	?
CCN(CC)C(=O)[C@H]1C[C@H](CC(=O)NC(C)(C)C)C(=O)N2CCc3c([nH]c4cc(-c5ccco5)ccc34)[C@]12C	-7.0	0.9	i	-9.4
COc1ccc(C2=Nn3c(nnc3-c3ccccn3)SC2)cc1OC	-77.4*	-2.4	i	-82.0*
O=C(CNC(=O)c1ccccc1Br)N/N=C/c1cccs1	-9.9	2.3	i	·
C=CCOc1ccccc1CNc1ccc2c(c1)OCCO2	-3.0	-0.3	i	-3.9
N#Cc1ccc(C(=O)Nc2ccc3ccccc3c2)cc1	7.8	-0.3	i	2.9
COCCCN(C(=O)C(C)Oc1ccc(Br)cc1)c1c(N)n(Cc2ccccc2)c(=O)[nH]c1=O (stereo not given)	18.0	-2.5	i	-15.5
Cc1cc(C)n(CC(O)Cn2c3ccccc3c3ccccc32)n1 (stereo not given)	-1.8	-2.3	i	6.4
O=C(c1ccc(F)cc1)C1CCN(C(=O)Nc2ccc(F)cc2)CC1	-1.4	-33.9*	i	5.3
O=c1c2ccccc2c(C=NCCCN2CCOCC2)c(O)n1Cc1ccccc1	-16.0	2.2	i	-9.5
CCCCC(=O)Nc1nnc(-c2ccc(OC)cc2)s1	-0.5	-1.3	i	1.6
COc1cc(OC)cc(C(=O)Nc2ccc3nc4n(c(=O)c3c2)CCCCC4)c1	-11.6	-5.6	i	-23.0
O=C(N/N=C/c1cc(Cl)ccc1O)c1ccccc1Br	-70.3*	-0.7	i	-90.0*
O=c1[nH]c2sc3c(c2c2nncn12)CCCC3	-79.3*	-2.9	·	-83.3*
O=C(CSc1ccc(-c2ccccn2)nn1)c1ccc([N+](=O)[O-])cc1	-66.6*	10.0	i	-82.5*
COc1cccc(C(=O)N/N=C/C(Br)=C/c2ccccc2)c1	-27.9	2.0	i	-87.9*
Cc1ncc(N=Nc2ccccc2Cl)c(-c2ccccc2)n1	-69.3*	-0.8	i	-66.1*
COc1cccc(N2CCN(C(c3ccccn3)c3nnnn3C(C)(C)C)CC2)c1 (stereo not given)	-2.1	-0.4	-105.3%*	-3.3
